Results from the supplement of paper PMC10849652.
Of roughly 8,800 targets only a part is listed; those with a hit were picked by preference. About 0.5% of all pairs of compound and target were hits.

Compound: CC(C)(O)CC(=O)NCCn1ccc2ncnc(Nc3ccc(Oc4cccc(C(F)(F)F)c4)c(Cl)c3)c21
Experiment: log2 fold change, soluble protein after heating vs DMSO (PISA); higher = thermal stabilisation; K562 lysate, 10 uM; active = over 0.2 and 3.5 SD of the protein, either way, in both replicates (recomputed)
How it was run: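 Thermal stability, expressed as log-two fold change relative to solvent controls, is given from duplicates. Crude K562 extract in PBS pH 7.4 with 1 mM MgCl2, at 1 mg/mL protein, was treated with 10 μM compound for 30 min and heated in aliquots for 3 min across 48°C-58°C. After pooling, adjustment to 0.5% NP-40 at 4°C and centrifugation at 21,000xg for 90 min, supernatant protein was measured by TMTpro 16plex LC-MS/MS with channel sums equalised.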

Chain of UniProt Q66K74 (Q66K74 whole entry, looked up): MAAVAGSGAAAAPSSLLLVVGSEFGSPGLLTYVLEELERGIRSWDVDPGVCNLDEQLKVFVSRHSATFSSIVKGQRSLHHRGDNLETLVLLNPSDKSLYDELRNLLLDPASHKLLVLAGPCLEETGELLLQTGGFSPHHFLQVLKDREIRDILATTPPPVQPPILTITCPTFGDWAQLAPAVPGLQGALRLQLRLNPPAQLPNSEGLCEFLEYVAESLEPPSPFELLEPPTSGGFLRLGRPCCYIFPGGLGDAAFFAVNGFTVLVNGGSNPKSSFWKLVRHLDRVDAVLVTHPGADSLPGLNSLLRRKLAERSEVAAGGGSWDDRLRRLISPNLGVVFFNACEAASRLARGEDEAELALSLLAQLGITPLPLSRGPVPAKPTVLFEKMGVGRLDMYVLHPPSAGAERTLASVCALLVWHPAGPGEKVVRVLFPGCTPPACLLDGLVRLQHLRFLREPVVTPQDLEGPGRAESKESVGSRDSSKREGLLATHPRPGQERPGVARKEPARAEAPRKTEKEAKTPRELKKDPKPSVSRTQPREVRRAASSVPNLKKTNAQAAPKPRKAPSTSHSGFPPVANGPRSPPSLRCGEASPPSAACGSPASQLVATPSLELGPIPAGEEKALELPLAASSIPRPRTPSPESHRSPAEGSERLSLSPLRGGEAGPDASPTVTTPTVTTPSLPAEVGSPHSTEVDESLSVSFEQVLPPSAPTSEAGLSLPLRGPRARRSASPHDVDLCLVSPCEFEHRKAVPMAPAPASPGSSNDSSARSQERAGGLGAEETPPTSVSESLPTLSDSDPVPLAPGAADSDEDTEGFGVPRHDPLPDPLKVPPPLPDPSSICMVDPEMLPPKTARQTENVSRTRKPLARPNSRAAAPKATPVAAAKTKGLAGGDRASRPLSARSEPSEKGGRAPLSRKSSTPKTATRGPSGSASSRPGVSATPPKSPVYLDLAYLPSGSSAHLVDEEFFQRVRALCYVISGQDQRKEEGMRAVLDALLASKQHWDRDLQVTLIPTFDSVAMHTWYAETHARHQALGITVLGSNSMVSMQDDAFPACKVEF
Chain of UniProt Q9BQ69 (Q9BQ69 whole entry, looked up): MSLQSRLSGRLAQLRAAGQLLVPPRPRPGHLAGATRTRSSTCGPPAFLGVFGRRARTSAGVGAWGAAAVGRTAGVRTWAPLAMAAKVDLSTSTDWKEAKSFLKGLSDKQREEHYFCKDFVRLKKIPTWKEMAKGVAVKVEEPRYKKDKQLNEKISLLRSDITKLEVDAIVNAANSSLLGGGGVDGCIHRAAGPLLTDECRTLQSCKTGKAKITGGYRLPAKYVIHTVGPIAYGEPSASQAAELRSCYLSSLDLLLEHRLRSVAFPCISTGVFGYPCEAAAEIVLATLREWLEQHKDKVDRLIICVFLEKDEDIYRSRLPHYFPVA
Chain of UniProt P49916 (P49916 whole entry, looked up): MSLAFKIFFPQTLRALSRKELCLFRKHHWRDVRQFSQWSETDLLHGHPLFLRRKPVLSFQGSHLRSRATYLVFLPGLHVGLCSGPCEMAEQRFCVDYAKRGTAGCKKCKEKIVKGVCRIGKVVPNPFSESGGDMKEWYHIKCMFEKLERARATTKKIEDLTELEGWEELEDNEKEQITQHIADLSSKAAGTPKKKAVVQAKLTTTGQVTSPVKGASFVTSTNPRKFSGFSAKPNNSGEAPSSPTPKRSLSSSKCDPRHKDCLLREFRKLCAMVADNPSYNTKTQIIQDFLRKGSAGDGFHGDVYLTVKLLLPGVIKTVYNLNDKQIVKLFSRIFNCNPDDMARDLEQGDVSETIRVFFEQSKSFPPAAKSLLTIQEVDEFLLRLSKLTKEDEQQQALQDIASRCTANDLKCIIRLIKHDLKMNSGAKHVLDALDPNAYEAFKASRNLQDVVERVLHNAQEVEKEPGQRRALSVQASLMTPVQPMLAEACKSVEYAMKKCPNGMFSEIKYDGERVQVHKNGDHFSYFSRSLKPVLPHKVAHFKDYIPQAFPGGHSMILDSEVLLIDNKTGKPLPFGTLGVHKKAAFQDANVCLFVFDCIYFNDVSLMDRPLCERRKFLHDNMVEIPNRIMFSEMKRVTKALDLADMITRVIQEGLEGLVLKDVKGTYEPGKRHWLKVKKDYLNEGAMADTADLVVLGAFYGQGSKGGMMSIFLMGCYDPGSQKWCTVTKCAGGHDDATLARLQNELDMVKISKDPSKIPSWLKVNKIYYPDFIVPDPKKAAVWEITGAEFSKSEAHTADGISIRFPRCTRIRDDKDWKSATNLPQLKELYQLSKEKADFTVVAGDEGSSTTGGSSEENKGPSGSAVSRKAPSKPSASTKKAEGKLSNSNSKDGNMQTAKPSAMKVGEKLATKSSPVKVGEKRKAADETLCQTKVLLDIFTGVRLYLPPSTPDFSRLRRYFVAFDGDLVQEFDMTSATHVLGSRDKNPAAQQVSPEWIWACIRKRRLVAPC
Chain of UniProt P45985 (P45985 whole entry, looked up): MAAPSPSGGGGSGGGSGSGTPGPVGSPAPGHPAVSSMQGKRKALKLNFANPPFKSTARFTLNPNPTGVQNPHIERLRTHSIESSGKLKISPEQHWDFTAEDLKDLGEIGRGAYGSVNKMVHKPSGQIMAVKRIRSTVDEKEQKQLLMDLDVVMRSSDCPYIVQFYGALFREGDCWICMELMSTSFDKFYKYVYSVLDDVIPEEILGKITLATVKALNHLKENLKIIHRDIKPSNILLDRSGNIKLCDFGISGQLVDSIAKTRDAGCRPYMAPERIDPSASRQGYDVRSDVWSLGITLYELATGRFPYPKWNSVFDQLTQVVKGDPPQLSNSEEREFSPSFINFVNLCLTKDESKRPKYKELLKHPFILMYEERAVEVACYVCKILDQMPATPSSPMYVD
Chain of UniProt Q16539 (Q16539 whole entry, looked up): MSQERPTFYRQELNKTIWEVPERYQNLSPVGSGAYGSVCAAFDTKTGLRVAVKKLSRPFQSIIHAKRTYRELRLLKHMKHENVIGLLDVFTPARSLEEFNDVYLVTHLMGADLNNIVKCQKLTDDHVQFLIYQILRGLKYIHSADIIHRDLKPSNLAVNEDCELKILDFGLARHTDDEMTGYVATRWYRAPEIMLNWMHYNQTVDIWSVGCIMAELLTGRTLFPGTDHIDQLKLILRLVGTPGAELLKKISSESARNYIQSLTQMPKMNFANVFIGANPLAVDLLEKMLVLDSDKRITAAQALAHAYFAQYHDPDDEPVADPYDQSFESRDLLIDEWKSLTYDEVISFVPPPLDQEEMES
Chain of UniProt Q14739 (Q14739 whole entry, looked up): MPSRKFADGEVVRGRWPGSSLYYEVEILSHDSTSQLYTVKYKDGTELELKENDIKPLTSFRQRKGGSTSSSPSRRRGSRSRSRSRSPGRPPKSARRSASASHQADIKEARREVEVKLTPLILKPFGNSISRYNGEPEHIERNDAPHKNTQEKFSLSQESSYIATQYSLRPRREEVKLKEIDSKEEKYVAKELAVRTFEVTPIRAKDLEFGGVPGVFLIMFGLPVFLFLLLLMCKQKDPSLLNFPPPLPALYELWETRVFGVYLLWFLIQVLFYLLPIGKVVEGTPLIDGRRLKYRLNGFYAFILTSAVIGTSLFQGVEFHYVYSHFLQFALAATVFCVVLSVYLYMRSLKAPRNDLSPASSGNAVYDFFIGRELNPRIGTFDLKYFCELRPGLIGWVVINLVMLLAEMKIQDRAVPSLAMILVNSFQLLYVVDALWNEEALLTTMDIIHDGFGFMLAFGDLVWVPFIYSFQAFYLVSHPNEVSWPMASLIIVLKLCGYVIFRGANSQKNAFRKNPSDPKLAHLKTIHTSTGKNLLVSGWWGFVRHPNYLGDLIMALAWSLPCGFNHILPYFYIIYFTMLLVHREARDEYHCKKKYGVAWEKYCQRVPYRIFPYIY
Chain of UniProt Q9UFC0 (Q9UFC0 whole entry, looked up): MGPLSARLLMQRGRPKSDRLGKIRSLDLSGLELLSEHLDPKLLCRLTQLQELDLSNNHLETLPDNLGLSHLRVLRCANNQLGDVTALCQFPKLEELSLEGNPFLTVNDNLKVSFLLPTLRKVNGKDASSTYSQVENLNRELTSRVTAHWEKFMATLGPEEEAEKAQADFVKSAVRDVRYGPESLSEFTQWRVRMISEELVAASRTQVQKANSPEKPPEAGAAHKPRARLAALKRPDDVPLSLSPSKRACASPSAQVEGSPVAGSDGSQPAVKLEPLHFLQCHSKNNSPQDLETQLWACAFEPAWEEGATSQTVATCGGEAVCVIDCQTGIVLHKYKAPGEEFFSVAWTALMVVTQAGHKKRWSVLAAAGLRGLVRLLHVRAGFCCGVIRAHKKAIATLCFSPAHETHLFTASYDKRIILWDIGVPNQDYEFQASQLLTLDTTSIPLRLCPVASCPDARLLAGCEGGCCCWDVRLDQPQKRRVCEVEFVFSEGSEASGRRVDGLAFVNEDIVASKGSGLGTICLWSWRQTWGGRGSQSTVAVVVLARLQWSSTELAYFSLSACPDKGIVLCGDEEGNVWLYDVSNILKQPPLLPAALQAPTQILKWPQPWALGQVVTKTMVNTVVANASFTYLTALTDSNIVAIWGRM
Chain of UniProt Q13163 (Q13163 whole entry, looked up): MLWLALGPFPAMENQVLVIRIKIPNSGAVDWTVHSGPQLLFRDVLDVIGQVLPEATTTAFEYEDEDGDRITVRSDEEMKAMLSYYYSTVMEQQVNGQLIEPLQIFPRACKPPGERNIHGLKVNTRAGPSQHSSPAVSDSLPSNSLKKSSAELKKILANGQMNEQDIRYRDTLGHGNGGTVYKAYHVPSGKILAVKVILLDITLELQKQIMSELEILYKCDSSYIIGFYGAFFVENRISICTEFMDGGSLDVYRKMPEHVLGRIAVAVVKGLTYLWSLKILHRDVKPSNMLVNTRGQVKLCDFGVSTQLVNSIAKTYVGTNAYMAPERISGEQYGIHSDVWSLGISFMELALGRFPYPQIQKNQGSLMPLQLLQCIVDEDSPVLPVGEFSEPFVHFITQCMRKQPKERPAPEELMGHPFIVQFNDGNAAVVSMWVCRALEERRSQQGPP
Chain of UniProt Q9BTT4 (Q9BTT4 whole entry, looked up): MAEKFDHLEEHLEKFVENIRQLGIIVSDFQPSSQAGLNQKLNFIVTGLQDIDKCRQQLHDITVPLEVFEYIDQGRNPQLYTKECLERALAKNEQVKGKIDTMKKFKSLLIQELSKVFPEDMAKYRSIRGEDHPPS

log2 fold change, inactive:
MAP1S (UniProt Q66K74) -0.041
MON2 isoform 5 (UniProt Q7Z3U7) -0.042
LRPPRC (UniProt P42704) 0.019
LBR (UniProt Q14739) -0.121
MAPK14 (UniProt Q16539) -0.008
MLST8 (UniProt Q9BVC4) 0.021
MMS19 isoform 8 (UniProt Q96T76) -0.02
KNL1 (UniProt Q8NG31) -0.032
KLC1 isoform 6 (UniProt Q07866) 0.005
MICU1 isoform 3 (UniProt Q9BPX6) 0.001
MOCS1 isoform 8 (UniProt Q9NZB8) 0.035
KLHL36 (UniProt Q8N4N3) -0.028
MAP2K4 isoform 2 (UniProt P45985) -0.015
MED17 (UniProt Q9NVC6) -0.003
MAP2K5 (UniProt Q13163) -0.075
LRWD1 (UniProt Q9UFC0) 0
MCMBP (UniProt Q9BTE3) 0.038
MRPL15 (UniProt Q9P015) -0.056
MAST4 (UniProt O15021) 0.061
MBLAC2 (UniProt Q68D91) 0.003
KNSTRN (UniProt Q9Y448) 0.081
MAP4K4 isoform 3 (UniProt O95819) -0.002
MACROD1 (UniProt Q9BQ69) -0.024
MAPK9 (UniProt P45984) 0.002
LRRC40 (UniProt Q9H9A6) 0.025
MRPL10 isoform 2 (UniProt Q7Z7H8) -0.019
MICB, A0A140T979 -0.101
LIG3 (UniProt P49916) 0.023
MAPKAPK3 (UniProt Q16644) -0.003
KIF2C (UniProt Q99661) 0.025
LRCH3 (UniProt Q96II8) -0.017
LYAR (UniProt Q9NX58) 0.016
MGST1 (UniProt P10620) -0.047
KLC4 isoform 3 (UniProt Q9NSK0) -0.023
MAPKAPK5 (UniProt Q8IW41) -0.012
MED10 (UniProt Q9BTT4) -0.055
LPIN1 isoform 7 (UniProt Q14693) -0.025
KIF21A isoform 5 (UniProt Q7Z4S6) 0
MAP2K1 (UniProt Q02750) 0.075
